# Hits are enriched below; roughly 21% of the tested compounds scored in any of these assays.
# CYP2C19 inhib: blocks human cytochrome P450 2C19; P33261; CYP2C19 Supersomes, luciferin-H EGE luminescence, 30 min; inhibition, % at 5 µM; hit rate 21% among 96,000;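 active means CYP2C19 inhibition above a set limit at 5 µM in the primary screen, cut at about 50% in these data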;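 further: plate controls were negative control wells for no effect and 2.5 mM tranylcypromine positive control for full effect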
# Target sequence (P33261 whole entry, looked up): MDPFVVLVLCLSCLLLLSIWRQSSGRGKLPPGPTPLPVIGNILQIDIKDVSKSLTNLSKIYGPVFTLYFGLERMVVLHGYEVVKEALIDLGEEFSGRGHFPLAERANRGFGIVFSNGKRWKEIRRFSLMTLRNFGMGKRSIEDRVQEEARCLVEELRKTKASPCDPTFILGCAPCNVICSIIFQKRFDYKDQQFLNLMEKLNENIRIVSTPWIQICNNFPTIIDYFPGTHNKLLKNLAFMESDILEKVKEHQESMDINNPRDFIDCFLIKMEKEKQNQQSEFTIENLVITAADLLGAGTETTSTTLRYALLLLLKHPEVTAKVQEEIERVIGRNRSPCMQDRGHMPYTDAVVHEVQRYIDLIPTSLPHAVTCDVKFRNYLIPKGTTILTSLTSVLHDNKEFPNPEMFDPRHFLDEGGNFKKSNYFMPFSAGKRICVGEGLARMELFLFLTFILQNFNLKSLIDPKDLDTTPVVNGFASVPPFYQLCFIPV
# CYP2C19 act: cytochrome P450 2C19 (human) activation | P33261 | recombinant CYP2C19, luciferin-H EGE luminescence; hits give high values; 0 = fully inhibited enzyme, 1 = untreated enzyme | activation factor at 5 µM | 96,000 tested, under 10 active;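 active means activation factor of at least 2 at 5 µM in the primary screen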;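 further: 0 = wells with 2.5 mM tranylcypromine and 1 = vehicle-only wells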
# CYP2C9 activ: CYP2C9 (human) activation. P11712. recombinant CYP2C9, luciferin-H conversion, luminescence; hits give high values; factor 1 = untreated enzyme, 0 = blocked. activation factor at 5 µM. hit rate 1.4% among 96,000. AID 1024;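 active means activation factor of 2 or more for CYP2C9 at a 5 µM dose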;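 further: 0 = sulfaphenazole-blocked wells and 1 = vehicle-only wells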
# MRP resist rev: reverses drug resistance mediated by MRP; differential viability (reversal), % at 10 µM; AID 602; H69AR cells + 2 uM doxorubicin, CellTiter-Glo, 72 h; hit rate 0.04% among 85,000;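 active means viability drop by adding the cancer drug above about 55%, with treated viability meeting a 40% cutoff, limit read from the data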;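 further: viability without doxorubicin minus viability with 2 µM doxorubicin for each compound; larger differential means the compound sensitizes cells more to doxorubicin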
# CYP2C9 inhib: human CYP2C9 inhibition | P11712 | inhibition, % at 5 µM | hit rate 20% among 96,000 | CYP2C9 Supersomes, luciferin-H conversion, luminescence;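 active means blocking of liver enzyme CYP2C9 beyond about 50% at 5 µM, limit read from the data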
# MRP1 act: MRP-1 activation. hit rate 0.61% among 140,000. H69AR cells + doxorubicin, viability rescue, CellTiter-Glo. AID 799. viability increase, % at 10 µM;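 active means viability gain under doxorubicin at or above a set limit, the compound median plus 3 SD, cut at about 4.7% in these data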;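 further: MRP-1 overexpressing cells given doxorubicin 25 µM after compound pretreatment; 18-22 h compound pretreatment then 72 h with doxorubicin before readout; 0% = doxorubicin-only wells and 100% = vehicle-treated cells without doxorubicin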
# * hit, by the source's call; . = no result shown.
SMILES,CYP2C19 inhib,CYP2C19 act,CYP2C9 activ,MRP resist rev,CYP2C9 inhib,MRP1 act
CC12CCC(C(=O)N(CSC(=S)N/N=C\c3ccccc3Cl)C1=O)C2(C)C (stereo not given),.,.,.,12,.,4
Cc1cc(NS(=O)(=O)c2ccccc2)n(-c2ccccc2)n1,4,1,0.1,0,86*,-1
Cc1ccc(NC(=O)Nc2ccc(F)cc2)nc1,57*,0.4,0.9,25,11,0
COCCCNC(=O)c1oc2ccc(S(=O)(=O)N(C)C3CCCCC3)cc2c1C,24,0.8,0.2,-3,76*,-3
COc1cccc(NS(=O)(=O)c2ccc(OC)c(OC)c2)c1,100*,0,1.9,5,-88,-2
Cc1cc2c(nc1C)CCCN2C[C@@H](C)O/N=C1/[C@H]2CCn3c(=O)n(-c4ccccc4)c(=O)n3[C@H]2[C@H](O)[C@@H]2O[C@H]12,.,.,.,.,.,-3
Cn1cc(CC(=O)NCCCN2CCCC2=O)c2ccccc21,16,0.8,2.4*,12,-138,-2
CC(=O)Nc1ccc(N(C(=O)Cc2c[nH]c3ccccc23)C(C(=O)NC2CCCCC2)c2ccco2)cc1 (stereo not given),.,.,.,.,.,1
O=C(Nc1c(Cl)ccc2nsnc12)c1cccnc1,.,.,.,.,.,-2
COc1ccc(NC(=O)COC(=O)c2c3c(nc4ccccc24)CCCC3)cc1Cl,30,0.7,0.7,.,25,5.3*
CC1CCN(c2ccc(/C=C(\C#N)c3nn(-c4ccccc4)c(N)c3C#N)cc2[N+](=O)[O-])CC1,.,.,.,.,.,0
CCC(C(=O)c1ccc(O)cc1)c1ccccc1 (stereo not given),52*,0.5,1.3,6,-29,-4
Cc1cccc(NC(=O)c2ccccc2O)c1C,16,0.8,0.7,-12,34,-1
O=C(COC(=O)c1cccnc1Nc1ccccc1F)NCCN1C(=O)CSC1=O,84*,0.2,0.8,.,17,0
Nn1cc(-c2ccccc2)nc1SCC(=O)NC1CCS(=O)(=O)C1 (stereo not given),10,0.9,1,7,-1,-1
Cc1ccccc1Sc1c(C#N)c(-c2ccccc2)nn1C,18,0.8,0.7,.,27,-1
CN(CC(=O)Nc1ccc(Cl)cc1)C(=O)c1cccc(S(=O)(=O)N(C)C)c1,.,.,.,.,.,3
CN1CCN(S(=O)(=O)c2ccc(NC(=O)c3cccs3)cc2)CC1,-14,1.1,1.1,8,-8,-3
CCOC(=O)Cc1csc(NC(=O)CSc2nnnn2-c2ccc(CC)cc2)n1,88*,0.1,0.2,12,77*,-3
COc1ccc(OC)c(NC(=O)C2C3C=CC(C3)C2C(=O)NCc2ccccn2)c1 (stereo not given),29,0.7,0.9,5,14,-1
Cc1cccc(-c2nc3ccccc3c3nncn23)c1,54*,0.5,0.8,0,16,-3
CCS(=O)(=O)c1ccc(O)c(NC(=O)COc2ccccc2)c1,11,0.9,0.8,.,16,1
CCOc1cccc(C(=O)Nc2nnc(-c3ccco3)s2)c1,18,0.8,2.1*,2,-105,1
Cc1ccc2cc(CN(CCCN3CCOCC3)C(c3nnnn3Cc3ccco3)C(C)C)c(=O)[nH]c2c1C (stereo not given),.,.,.,22,.,.
Cc1cc2n(n1)C(c1c[nH]c3ccccc13)Nc1ccccc1-2 (stereo not given),22,0.8,0.2,-7,81*,-3
SMILES,CYP2C19 inhib,CYP2C19 act,CYP2C9 activ,MRP resist rev,CYP2C9 inhib,MRP1 act
COc1ccc(-c2cn3cc(C)ccc3n2)cc1Br,.,.,.,.,.,-3
O=C(Cc1ccc(F)cc1)c1ccc(O)cc1O,53*,0.5,0.6,14,38,0
CCC(NC(=O)OC(C)(C)C)C(=O)Oc1ccc2c3c(c(=O)oc2c1)CCC3 (stereo not given),8,0.9,1.8,3,-78,0
CC1CCCN(C(=O)C(C)Sc2nc(-c3ccccc3)cc(C(F)(F)F)n2)C1 (stereo not given),71*,0.3,0.4,-11,60*,-1
Cc1ccc(C(=O)n2c(-c3ccccc3)cnc2SCC(=O)Nc2ccc(C)cc2C)cc1,.,.,.,.,.,-1
CCOc1ccc(C2C(C#N)=C(N)Oc3cc(C)n(CCN(C)C)c(=O)c32)cc1OCC (stereo not given),-7,1.1,0.9,-6,12,-1
O=C(CCc1ccccc1)NC(NC(=S)Nc1ccc(Cl)cc1)C(Cl)(Cl)Cl (stereo not given),27,0.7,0.1,.,92*,-4
Cc1cc(Cl)c(S(=O)(=O)NC2CCCC2)cc1OCC(=O)NC1CCCCC1,52*,0.5,0.6,-7,44,-3
O=C1NC(c2ccccc2)=C(c2nc3ccccc3s2)C(c2ccccc2)N1 (stereo not given),71*,0.3,0.1,.,91*,-7
NC(=O)C(c1ccc(Cl)cc1)c1ncc(C(F)(F)F)cc1Cl (stereo not given),73*,0.3,0.9,.,10,-4
O=C(Nc1sc2c(c1C(=O)O)CCC2)c1cccs1,85*,0.2,0.3,-3,70*,0
Cc1ccc(-c2nc(C)sc2CC(=O)Nc2cccc(C)c2C)cc1,.,.,.,.,.,-3
Cc1ccc(C(C[N+](=O)[O-])c2c(-c3ccccc3O)[nH][nH]c2=O)cc1 (stereo not given),.,.,.,.,.,-5
CCOC(=O)C1=C(C)OC(N)=C(C#N)C1c1c(C)nn(-c2ccccc2)c1Cl (stereo not given),83*,0.2,0.3,.,74*,-2
CCOC(=O)C(Cc1ccccc1)C(=O)Nc1nccs1 (stereo not given),25,0.8,0.6,.,36,1
COc1ccc(-c2nc(=S)c3c([nH]2)Oc2ccc(C)cc2C3)cc1O,.,.,.,.,.,-3
Cc1occc1-c1nnc(SCC(=O)NCc2cccs2)n1-c1ccc(F)cc1,43,0.6,0.4,5,63*,-1
CCCNC(=O)C(=O)c1cccn1-c1ccsc1C(=O)OC,27,0.7,0.9,0,8,-3
COc1cccc(C2CC(c3cccc(Br)c3)n3ncnc3N2)c1 (stereo not given),64*,0.4,0.6,-16,37,-1
Cc1ccc(Nc2cc(-n3cccn3)ncn2)c(C)c1,61*,0.4,0.7,16,33,0
CCOC(=O)CN1C(=O)C(Sc2nnc(-c3ccccc3OC)s2)CCc2ccccc21 (stereo not given),.,.,.,10,.,.
CCc1cccc(NC(=O)Cn2cccc2)c1,30,0.7,2*,-15,-98,-3
COC(=O)c1cc(=O)n(Cc2ccc(OC)c(OC)c2)c(=Nc2ccc(F)cc2)s1,-1,1,0.9,0,9,-6
COc1cc(NS(=O)(=O)c2ccc(Br)cc2)c(OC)cc1NC(=O)c1ccco1,98*,0,0,10,100*,-1
CCS(=O)(=O)N1Cc2ccccc2CC1C(=O)OCC(=O)Nc1ccc(SC(F)F)cc1 (stereo not given),78*,0.2,0.1,.,93*,0
COc1ccc(N2C(=O)CC2(C#N)c2ccc(OCc3ccccc3)cc2)cc1 (stereo not given),.,.,.,.,.,0
Cc1cc(C)cc(-n2ccnc2SCC(=O)Nc2ccc3c(c2)OCCO3)c1,23,0.8,0.6,13,42,4
O=C(Nc1ccccc1-c1nc2ccccc2o1)c1ccc2c(c1)OCCO2,.,.,.,4,.,.
